Screening data deposited in PubChem BioAssay by National Center for Advancing Translational Sciences (NCATS).
Shown are actives, neighbours in structure and some others; about 4.7% of the full set was active somewhere.
TRHR agonist = TRH receptor (human) agonism; TRHR cells, calcium flux fluo-8, FDSS agonist mode; activation, % at 2 µM; P34981; 360,000 compounds, 0.18% hits; AID 493084; note: 0% is about no effect
Target sequence (P34981 whole entry, looked up): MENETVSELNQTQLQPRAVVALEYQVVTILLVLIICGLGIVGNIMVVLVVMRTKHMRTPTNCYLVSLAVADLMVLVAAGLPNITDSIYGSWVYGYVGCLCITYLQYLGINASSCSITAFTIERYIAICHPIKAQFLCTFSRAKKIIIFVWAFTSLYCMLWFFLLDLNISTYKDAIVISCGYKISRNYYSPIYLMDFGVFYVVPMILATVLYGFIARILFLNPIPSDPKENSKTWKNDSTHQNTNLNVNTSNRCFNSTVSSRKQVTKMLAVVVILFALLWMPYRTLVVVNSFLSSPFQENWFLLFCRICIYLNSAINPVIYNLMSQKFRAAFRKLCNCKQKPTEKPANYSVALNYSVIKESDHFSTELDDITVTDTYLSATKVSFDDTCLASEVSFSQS
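Fluo-8-loaded TRHR cells; 10 s baseline, compound added, kinetic Ca2+ fluorescence read 1/s, agonist mode.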
D1 agonist = agonists of human D1 dopamine receptor. P21728. HEK293 T-REx D1 cells, calcium flux, agonist mode. activation, % at 2 µM. 360,000 compounds, 1% hits. AID 504660; note: 0% is about no effect
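Agonism was scored from calcium flux recorded over 180 s (1 read/s) after pintool compound addition, following a 10-cycle baseline. Cells were inducible force-coupled HEK293 TREx D1, plated overnight at 30 C and loaded with no-wash calcium dye.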
D1 antagonist = antagonists of human D1 dopamine receptor; HEK293 TREx D1 cells, calcium flux, dopamine EC80; hits give low values; activity change, negative = inhibition, % at 10 µM; 360,000 compounds, 3.2% hits; in the data active = activity change below about -30%; note: % is set by controls: 0 for no effect and ±100 for the full control effect
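Compound effects on dopamine-evoked calcium signalling were measured in tetracycline-induced HEK293 Trex D1 cells. Dopamine at EC80 followed a 180 s compound pre-read, and fluorescence was tracked kinetically for 180 s more.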
D1 potentiator = human D1 dopamine receptor positive modulation | P21728 | HEK293 TREx D1 cells, calcium flux, dopamine EC20 potentiation | potentiation, % at 10 µM | 360,000 compounds, 0.036% hits; in the data active = potentiation above about 30%; note: 0% is about no effect
TRHR PAM = TRH receptor (human) allosteric enhancement | P34981 | enhancement, % at 2 µM | TRHR cells, fluo-8 calcium fluorescence, EC20 TRH enhancement | AID 493056 | 360,000 compounds, 0.66% hits; in the data active = enhancement above about 30%; note: 0% is about no effect
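Enhancer read-out: after compound pinning and an initial kinetic agonist-mode read, an EC20 of TRH (10 nM final) was injected and fluo-8 calcium signal (Ex 480/Em 530) followed at 1 s/cycle for 100 cycles in TRHR-expressing cells.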
Starred values were filed as active, the others as inactive; . = not tested or not shown; ! = not active in a repeat. Cut-off read from the data, not from the text of the source, unless noted: active = activation above about 30%; inactive = the rest.

SMILES | TRHR agonist | D1 agonist | D1 antagonist | D1 potentiator | TRHR PAM
O=C(CCSc1ccccc1)Nc1ccc(OCc2ccccc2)cc1 | 2 | 5 | -30* | -10 | -8
CCn1c(SCC(=O)c2ccccc2)nnc1-c1cccc(Cl)c1 | -1 | -1 | 4 | -3 | -2
Cn1cc(CN2CCN(Cc3ccc4c(c3)OCO4)CC2)c(-c2ccccc2F)n1 | 0 | 0 | -31* | -6 | -2
CCN(CC)S(=O)(=O)c1ccc(N2CCc3cc(OC)c(OC)cc3C2)nc1 | 1 | -2 | -3 | 8 | 10
Oc1[nH]c2ccccc2c1N=NC(=S)NCCc1ccccc1 | -1 | 4 | -30* | -12 | 0
Cc1ccc(-c2nc(C)c(CCNC(=O)c3cccs3)s2)cc1 | -1 | -1 | -25 | -6 | -5
COc1cccc(NC(=O)c2oc3ccccc3c2NC(=O)c2ccc(OC(C)C)cc2)c1 | 1 | 50* | -16 | -1 | -5
Cc1cc2cc(CNC(=O)C3CCCC3)ccc2n1C | 0 | 2 | -30* | -13 | -9
CC1(C)OC(C)(C)/C(=C\c2ccc(OCC(N)=O)cc2)C1=O | 0 | 4 | -66* | 1 | -7
Cc1sc2ncn(CC(=O)N(C)c3cccc(C(F)(F)F)c3)c(=O)c2c1S(=O)(=O)N1CCN(c2ncccn2)CC1 | -2 | 3 | 2 | 0 | 7
O=C1NC(=S)/C(=C\c2ccc(-c3ccccc3Cl)o2)S1 | 3 | 10 | -2 | -3 | -1
CCC(=O)N(CCC1(C(C)C)CCOC(C)(C)C1)C(C)c1cccs1 (stereo unspecified) | 0 | 0 | 0 | 5 | -8
Cc1ccc(S(=O)(=O)Nc2ccc(Cl)cc2)cc1NC(=O)c1cc2c(s1)CCCC2 | 0 | -2 | 9 | 2 | 32*
COc1ccc(NC(=O)CCc2c(C)nc3c(-c4ccc(F)cc4)c(C)nn3c2C)c(OC)c1 | 0 | 0 | -6 | -5 | 16
CCOC(=O)C1=C(C)NC(C)=C(C(=O)OCC)C1c1ccc(O)cc1 | 0 | 0 | -36* | -7 | 22
CCC(C)(C)NC(=O)C(c1ccc(C)cc1)N(Cc1cccnc1)C(=O)c1csnn1 (stereo unspecified) | 0 | -1 | -63* | -25 | 4
CCOc1ccccc1OCCN1CCC(Cc2ccccc2)CC1 | -1 | 28 | -22 | -16 | -1
Cc1ccc(S(=O)(=O)NNC(=O)Nc2cccc(C)c2C)c(C)c1 | 0 | 1 | -3 | 14 | -4
CCOC(=O)C1(CCOc2ccccc2)CCN(Cc2ccc(O)c(Cl)c2)CC1 | 0 | 24 | -39* | -6 | -5
CCOc1ccc(CCNc2ncnc3onc(-c4ccc(Cl)cc4)c23)cc1 | 1 | 24 | -48* | 0 | 9
O=C(NCc1ccc2c(c1)OCO2)c1n[nH]c(=O)c2ccccc12 | -1 | 0 | -50* | -1 | -5
COc1nc(N2CCOCC2)nc(C)c1[N+](=O)[O-] | 0 | 2 | 7 | -1 | 3
COc1cc(/C=C2\SC(=Nc3ccccc3)NC2=O)cc(Cl)c1O | 150* | 157* | 5 | -2 | 20
Cc1ccc(NC(=O)c2nc(S(=O)(=O)Cc3ccccc3C)ncc2Cl)cc1C | -1 | 3 | -40* | -9 | -23
CCCCC#Cc1cncc(C(=O)NN)c1 | 1 | 3 | -54* | -3 | 6
SMILES | TRHR agonist | D1 agonist | D1 antagonist | D1 potentiator | TRHR PAM
Cc1ccc(C)c(Cn2c(=O)n(CCCC(=O)NCc3ccc4c(c3)OCO4)c(=O)c3sccc32)c1 | -1 | 2 | -2 | -1 | 3
CCc1ccccc1-n1cnc2cc(C(=O)NC3CCCCCC3)ccc21 | 0 | -2 | 11 | -4 | 0
COc1cc2c(cc1OC)CN(C(=S)Nc1ccc(Cl)cc1)CC2 | 0 | 7 | -35* | -6 | -4
CCCCCCc1cc2cc(-c3nnc(-c4ccccc4O)o3)c(=O)oc2cc1O | 147* | 356* | 2 | 0 | 51*
CC(Oc1cccc(Cl)c1)C(=O)Nc1ccccc1N1CCCC1 (stereo unspecified) | 0 | 4 | 19 | 1 | -5
O=C(Cc1csc(NC(=O)Nc2cccc(Cl)c2)n1)NCc1ccccn1 | 0 | 7 | -31* | -5 | 5
Clc1cccc(-c2ccc(/C=N/n3cnnc3)o2)c1 | -1 | -1 | -33* | -4 | -5
COCCNC(=O)Cn1cnc2c(cnn2-c2ccc(OC)cc2)c1=O | 1 | 2 | 0 | -4 | -3
CCOC(=O)Cc1ccc(NC(=O)Nc2ccccc2OCc2cc(=O)n3ccccc3n2)cc1 | 0 | 0 | 1 | -5 | -2
COCCNC(=O)c1cccc(OC2CCN(Cc3ccc(C(C)C)cc3)CC2)c1 | 0 | 6 | -6 | -16 | -7
Cn1nnnc1SCCCNCc1ccccc1OCc1ccc(Cl)cc1 | 2 | 75* | -39* | 0 | -9
Cc1ccc(NC(=O)C(=O)NCc2ccco2)cc1 | -1 | -3 | -31* | -2 | -4
COc1ccc(C)cc1NC(=O)CSc1ccc(-c2sc(C)nc2C)nn1 | -1 | 10 | -50* | -2 | -4
O=C(O)C(=O)/C(=C\c1cccc2ccccc12)c1ccc2ccccc2n1 | 3 | 31* | 3 | -3 | -2
CCc1ccccc1NC(=O)CCNC(=O)Cn1ccc2ccccc2c1=O | -2 | 8 | 0 | . | -10
N=c1c2c(-c3ccccc3)c(-c3ccccc3)n(Cc3ccco3)c2ncn1Cc1ccccc1 | 3 | 35* | 8 | -1 | 9
COc1cccc(CN2CC(C(=O)NCCN3CCOCC3)CCC2=O)c1 (stereo unspecified) | 0 | 4 | 1 | -2 | 1
O=C(/C=C/c1cccc(F)c1)NC1CCN(Cc2ccccc2)CC1 | 0 | 10 | -45* | . | -5
CC(C)Cn1c(-c2ccco2)nc2c(c(=O)c3ccccc3n2C)c1=O | 6 | 6 | -17 | -5 | -10
O=C(Nc1ccccc1)c1nnsc1S(=O)c1ccc(Cl)cc1 (stereo unspecified) | 4 | 2 | -41* | -4 | -1
COC(=O)c1cc(-c2ccccc2)c2c(=O)n(C)c(=O)n(C)c2n1 | 0 | 1 | -3 | -2 | -4
Cc1cc(C)c2oc(-c3cccc(NC(=O)c4ccc(Br)o4)c3)nc2c1 | 0 | -1 | 0 | 3 | -1
CSc1ncccc1C(=O)OCC(=O)NCc1ccc2c(c1)OCO2 | -1 | 3 | -11 | 1 | -2
